Screens as filed in PubChem.
CF NFkB inh = inhibitors of PAF-induced NF-kB signaling, primary screen, cell-based, GFP fluorescence, uHTS. KKLEB NF-kB-GFP reporter, GFP fluorescence overnight. inhibition, % at 5 µM. 360,000 compounds, 0.86% hits. AID 588850, 2011;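 active means at least 50% inhibition at 5 µM, scaled per plate between neutral and stimulator controls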;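 further: PAF is a Pseudomonas aeruginosa culture filtrate used as stimulus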
TROY signal inh = inhibitors of TROY-driven NF-kB signaling, primary screen, Q293 LMP1-TROYcd cells, NF-kB luciferase, uHTS | AID 1347056, 2019 | 360,000 compounds, 0.98% hits | inhibition, % at 10 µM | Q293 LMP1-TROYcd NF-kB luciferase reporter, 4 h;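 active means compounds whose plate-normalised and pattern-corrected inhibition of the luciferase reporter signal at the single screening dose is 50% or more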
HIF-2a block = HIF-2a reporter inhibitors, primary screen, luminescence, 786-0 RCC cells; inhibition, % at 18.8 µM; 786-0 RCC cells HIF-2a reporter, luciferase luminescence, overnight; 360,000 compounds, 0.72% hits; AID 624352, 2012;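 active means inhibition of the luminescence signal of 40% or more relative to plate controls, in a single-dose primary screen at 18.75 µM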
TWEAK-Fn14 inh = inhibitors of TWEAK-Fn14 signaling, primary screen, luciferase reporter cells, uHTS | TWEAK-stimulated Fn14 reporter cells, luciferase luminescence, 8 h | 360,000 compounds, 2% hits | inhibition, % at 10 µM; in the data active means inhibition above about 50%
KKLEB tox = cytotoxicity in KKLEB CF airway cells, primary screen, cytotoxicity control for CF NF-kB inhibitor project, cell-based, uHTS, fluorescence assay plates; KKLEB CF airway cells viability, ATPlite luminescence, overnight; hits give low values; cells stimulated with P. aeruginosa culture filtrate; activity change (cytotoxicity), % at 5 µM; 360,000 compounds, 0.36% hits;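 active means corrected activity change at or below -50% at 5 µM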
Peg3 promoter = Peg3 promoter-driven luciferase inhibitors, primary screen, cell-based, HeLa, luciferase luminescence. HeLa PEG-Prom luciferase reporter, overnight. AID 588405, 2011. inhibition, % at 20 µM. 360,000 compounds, 1.7% hits;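 active means inhibition of at least 50% at 20 µM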
CF NFkB inh conf = inhibitors of PAF-induced NF-kB signaling, retest, confirmation, cell-based, GFP fluorescence, single concentration | shares compounds with CF NFkB inh | KKLEB CF airway cells, overnight | inhibition, % at 5 µM | 1,300 compounds, 64% hits | AID 602472, 2012; in the data active means inhibition above about 40%;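 further: stimulus PAF is a Pseudomonas aeruginosa filtrate and not platelet activating factor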
Mdm2 MdmX conf = retested Mdm2-MdmX interaction blockers, confirmation, cell-based, luminescence, single concentration, set 2; shares compounds with HIF-2a block; AID 504601, 2011; inhibition, % at 8 µM; 740 compounds, 99% hits; SaOS-2 split-luciferase Mdm2/MdmX complementation;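 active means mean inhibition of the luminescence signal across two replicates at or above 26 percent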
Target sequence (O15151 whole entry, looked up): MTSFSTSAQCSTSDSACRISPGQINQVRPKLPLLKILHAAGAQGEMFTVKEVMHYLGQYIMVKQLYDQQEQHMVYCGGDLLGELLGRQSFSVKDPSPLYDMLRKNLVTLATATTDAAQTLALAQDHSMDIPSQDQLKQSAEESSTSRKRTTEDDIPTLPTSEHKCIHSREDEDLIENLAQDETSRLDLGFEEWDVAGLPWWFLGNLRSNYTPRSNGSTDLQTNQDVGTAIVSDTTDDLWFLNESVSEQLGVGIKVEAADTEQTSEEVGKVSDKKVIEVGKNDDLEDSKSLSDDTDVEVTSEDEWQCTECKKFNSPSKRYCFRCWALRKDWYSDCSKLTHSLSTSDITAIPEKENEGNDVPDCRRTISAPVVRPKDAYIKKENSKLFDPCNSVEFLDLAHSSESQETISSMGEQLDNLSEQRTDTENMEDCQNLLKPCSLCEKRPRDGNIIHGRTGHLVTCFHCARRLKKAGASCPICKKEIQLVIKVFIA
Target sequence (Q00987 whole entry, looked up): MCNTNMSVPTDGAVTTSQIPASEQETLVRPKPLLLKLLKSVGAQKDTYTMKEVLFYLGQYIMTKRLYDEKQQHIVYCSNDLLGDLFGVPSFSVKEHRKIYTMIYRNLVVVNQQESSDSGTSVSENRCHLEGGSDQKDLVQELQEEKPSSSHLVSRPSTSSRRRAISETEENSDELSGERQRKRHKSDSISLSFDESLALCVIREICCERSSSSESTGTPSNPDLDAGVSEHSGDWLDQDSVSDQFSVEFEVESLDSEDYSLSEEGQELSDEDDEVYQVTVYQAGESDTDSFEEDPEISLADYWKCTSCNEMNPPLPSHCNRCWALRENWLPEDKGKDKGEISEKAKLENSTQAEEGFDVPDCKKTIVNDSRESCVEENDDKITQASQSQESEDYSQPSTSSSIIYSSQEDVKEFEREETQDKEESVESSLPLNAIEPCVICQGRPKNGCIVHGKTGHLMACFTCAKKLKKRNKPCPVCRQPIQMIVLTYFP
HIF-2a conf = HIF-2a reporter inhibitor retest, confirmation, luminescence, 786-0 RCC cells; shares compounds with HIF-2a block; HIF-2a luciferase reporter luminescence, overnight; inhibition, % at 18.8 µM; 1,800 compounds, 56% hits; AID 651580, 2012;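 active means mean inhibition across four replicates of at least 40 percent at the single tested concentration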
HIF-1a counter = HIF-1a luciferase reporter signal reduction – MiaPaCa-2 cells, single concentration, counter-screen for HIF-2a inhibitor project, confirmation; shares compounds with HIF-2a block; MiaPaCa-2 HIF-1a luciferase reporter, desferoxamine, overnight; inhibition, % at 18.8 µM; 1,800 compounds, 72% hits;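 active means mean inhibition of the reporter signal across four replicates at the single tested dose of 50% or more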
Large screens that a line does not name were inactive (follow-up assays come after a bar, where shown). Sampled rows, rich in hits. Any-hit rate of the full collection: about 3.9%.

CCCc1ccc(-c2ccc(/C=C/C(=O)O)cc2)nc1	HIF-2a block 87, TWEAK-Fn14 inh 94 | HIF-2a conf 89 | HIF-1a counter 91
O=C(C[C@H]1C[C@H](C(=O)N2CCCCC2)[C@@]2(CCc3ccccc3)c3[nH]c4ccc(Cl)cc4c3CCN2C1=O)NCCCn1ccnc1	TROY signal inh 55.4, HIF-2a block 76.3 | HIF-2a conf inactive | HIF-1a counter 98.5
CC(C)(C)C(=O)/C(=C/c1ccncc1)n1cncn1	CF NFkB inh 75, TROY signal inh 51, HIF-2a block 93, TWEAK-Fn14 inh 83, Peg3 promoter 101 | CF NFkB inh conf 83 | Mdm2 MdmX conf 102 | HIF-2a conf 62 | HIF-1a counter 106
Cc1ccc(-n2nc3c(N4CCC(C(=O)NCCc5ccccc5C)CC4)nnc(C)c3c2C)cc1	HIF-2a block 49, Peg3 promoter 58 | HIF-2a conf inactive | HIF-1a counter inactive
c1c2c(cc3sc(N4CCOCC4)nc13)OCCO2	TROY signal inh 55, HIF-2a block 55, TWEAK-Fn14 inh 92 | HIF-2a conf 63 | HIF-1a counter inactive
COc1ccc(-c2cnc3c(NC=O)cc(-c4cccc(NS(C)(=O)=O)c4)cn23)cc1OC	CF NFkB inh 93, HIF-2a block 51, KKLEB tox -62, Peg3 promoter 69 | HIF-2a conf 79 | HIF-1a counter inactive
Cc1nn(-c2ccccc2)c(N2CCCC2)c1/C=N/NC(=O)c1cc2ccccc2cc1O	none
O=C(NCc1ccco1)c1nc2c(nnn2Cc2ccccc2Cl)c(=O)[nH]1	CF NFkB inh 90, TROY signal inh 85, HIF-2a block 45, TWEAK-Fn14 inh 85, Peg3 promoter 94 | CF NFkB inh conf 100 | HIF-2a conf 57 | HIF-1a counter 106
O=C(CSc1nc2ccc(N3CCOCC3)cc2c(=O)n1CCc1ccccc1)NCC1CCCO1 (stereo unspecified)	none
O=C1NC(=O)C2(CCC(C3CCCCC3)CC2)N1 (stereo unspecified)	none
CCCn1c(=O)c(C(=O)NCc2ccco2)c(O)c2ccccc21	none
Cc1cc(C)n(C(=O)c2cc3c(s2)CCCC3)n1	none
Cc1ccc(-n2nnc3c(=O)n(Cc4ccccn4)cnc32)cc1C	none
CC(C)C(=O)N1CCN(c2ccc(NC(=O)c3ccc([N+](=O)[O-])o3)cc2Cl)CC1	CF NFkB inh 69, HIF-2a block 91, Peg3 promoter 109 | CF NFkB inh conf inactive | HIF-2a conf 80 | HIF-1a counter 99
CN(C)/C=C/C(=O)c1ccc(Br)s1	none
CCc1nc(SCC(=O)N2c3ccccc3CC2C)c2c(C)c(C)sc2n1 (stereo unspecified)	none | Mdm2 MdmX conf 101
O=[N+]([O-])c1ccc(-c2ccc(/C=N/O)o2)cc1	none
Cc1nnc(NC(=O)c2ccc(S(=O)(=O)N3CCc4ccccc4C3)cc2)o1	none
COC(=O)COc1ccc(S(=O)(=O)N2CCc3ccccc3C2)cc1C	HIF-2a block 76 | HIF-2a conf inactive | HIF-1a counter inactive
CC(=O)Nc1ccc(Oc2sc(C(=O)c3ccccc3)c(N)c2C#N)cc1	HIF-2a block 54.3, TWEAK-Fn14 inh 52.7 | HIF-2a conf 43.0 | HIF-1a counter inactive
O=S(=O)(/C=C/C=C/S(=O)(=O)c1ccccc1)c1ccccc1	CF NFkB inh 92, HIF-2a block 95, TWEAK-Fn14 inh 93, Peg3 promoter 100 | HIF-2a conf 96 | HIF-1a counter 105
Nc1nc(Oc2ccc(F)cc2)c(Br)c(=O)[nH]1	none
CCN(CC)C(=O)CSc1nnc(-c2ccc(F)cc2)n1N	none
C=C1C(=O)O[C@@H]2C[C@@H](C)[C@@H]3C=CC(=O)[C@@]3(C)[C@@H](OC(C)=O)[C@H]12	none (no result: CF NFkB inh, TROY signal inh, HIF-2a block, TWEAK-Fn14 inh, KKLEB tox, Peg3 promoter) | Mdm2 MdmX conf 102
O=C(OCC(=O)c1c[nH]c2ccccc12)c1cc(S(=O)(=O)N2CCOCC2)ccc1F	HIF-2a block 42 | HIF-2a conf inactive | HIF-1a counter 72
C[C@H](CO)N1C[C@H](C)[C@@H](CN(C)S(=O)(=O)c2cccs2)Oc2ccc(NC(=O)c3ccncc3)cc2C1=O	none
CCCC(=O)Nc1sc(C)c(-c2ccc(C(C)CC)cc2)c1C#N (stereo unspecified)	none
COc1ccc(C2CC(c3ccc(Cl)cc3)=NN2c2ccc(S(N)(=O)=O)cc2)cc1 (stereo unspecified)	none
O=C(Nc1ccncc1)c1ccc2c(c1)OCCO2	none
Cc1occc1-c1nnc(SCC(=O)N(C)C)o1	none
CCOC(=O)Cc1csc(NC(=O)Cc2ccc(C)cc2)n1	none
COCCN1CCn2c(nc3cc([N+](=O)[O-])ccc32)C1	TROY signal inh 89, HIF-2a block 69, TWEAK-Fn14 inh 94 | HIF-2a conf inactive | HIF-1a counter inactive
O=C(C=Cc1ccccc1)CC(c1ccccc1)N1CCOCC1 (stereo unspecified)	CF NFkB inh 94, HIF-2a block 70, TWEAK-Fn14 inh 92, Peg3 promoter 108 | CF NFkB inh conf inactive | HIF-2a conf inactive | HIF-1a counter 102
Cn1c(/C=C/c2ccc(Cl)cc2Cl)c([N+](=O)[O-])c(=O)n(C)c1=O	HIF-2a block 69, TWEAK-Fn14 inh 73, Peg3 promoter 103 | HIF-2a conf 41 | HIF-1a counter 106
COC(=O)COc1ccc(S(=O)(=O)N2CCN(c3ccccc3)CC2)cc1	HIF-2a block 48 | HIF-2a conf inactive | HIF-1a counter inactive
COc1ccc(Br)cc1CSC(=N)N	none
Cc1ccc(-n2nc3c(=O)n(CC(=O)NCc4ccccc4)nc(C)c3c2C)cc1	none
